Screening data: PubChem BioAssay, several laboratories
This is a sample that favours compounds with a hit; in the whole collection about 3.8% have one here.
NALP1 yeast inh: NALP1 inhibition; S. cerevisiae NALP1/ASC/caspase-1 growth, X-gal OD620, 72 h; inhibition, % at 10 µM; 280,000 compounds, 0.61% hits; in the data active = inhibition mostly above about 24%, no sharp cut-off; inactive = mostly below about 32%
Hsp70 act: switches on Hsp70 transcription; activation, % at 10 µM; 200,000 compounds, 0.04% hits; HeLa Hsp70 promoter luciferase reporter, luminescence; scaled: vehicle 0, proteasome-inhibitor control 100%; AID 1203;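 active = activation above the mean across all tested compounds plus 3 SD, cutoff set per campaign, cut at about 5.5% in these data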;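 note: 100% = MG132 at 30 µM as the positive control and 0% = DMSO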
HSF1 inh: HSF1 inhibition | AID 2098 | NIH3T3-HGL HSE-luciferase, MG132-induced, luminescence 8 h; stronger effect = lower value | activity change, negative = inhibition, % at 7.5 µM (by protocol) | 300,000 compounds, 0.77% hits;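 active = more than half of replicate wells show activity change below -50%, luminescence cut by over half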;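 note: luciferase reports HSF-1 transcriptional activity via heat shock element; 0% = median of DMSO wells and -100% = zero luminescence signal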
p-CIP stab down: lowers stability of the mouse p/CIP coactivator protein | Q05BA5 | F442A p/CIP-EGFP cells, EGFP fluorescence, 16 h | decrease of EGFP signal, % at 10 µM | 290,000 compounds, 0.01% hits;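 active = EGFP signal decrease of at least 30% at 10 µM or well 3 SD below plate mean, unless failing retest; inactive = the rest, including hits failing retest or dose response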
Target sequence (Q05BA5 1-1403): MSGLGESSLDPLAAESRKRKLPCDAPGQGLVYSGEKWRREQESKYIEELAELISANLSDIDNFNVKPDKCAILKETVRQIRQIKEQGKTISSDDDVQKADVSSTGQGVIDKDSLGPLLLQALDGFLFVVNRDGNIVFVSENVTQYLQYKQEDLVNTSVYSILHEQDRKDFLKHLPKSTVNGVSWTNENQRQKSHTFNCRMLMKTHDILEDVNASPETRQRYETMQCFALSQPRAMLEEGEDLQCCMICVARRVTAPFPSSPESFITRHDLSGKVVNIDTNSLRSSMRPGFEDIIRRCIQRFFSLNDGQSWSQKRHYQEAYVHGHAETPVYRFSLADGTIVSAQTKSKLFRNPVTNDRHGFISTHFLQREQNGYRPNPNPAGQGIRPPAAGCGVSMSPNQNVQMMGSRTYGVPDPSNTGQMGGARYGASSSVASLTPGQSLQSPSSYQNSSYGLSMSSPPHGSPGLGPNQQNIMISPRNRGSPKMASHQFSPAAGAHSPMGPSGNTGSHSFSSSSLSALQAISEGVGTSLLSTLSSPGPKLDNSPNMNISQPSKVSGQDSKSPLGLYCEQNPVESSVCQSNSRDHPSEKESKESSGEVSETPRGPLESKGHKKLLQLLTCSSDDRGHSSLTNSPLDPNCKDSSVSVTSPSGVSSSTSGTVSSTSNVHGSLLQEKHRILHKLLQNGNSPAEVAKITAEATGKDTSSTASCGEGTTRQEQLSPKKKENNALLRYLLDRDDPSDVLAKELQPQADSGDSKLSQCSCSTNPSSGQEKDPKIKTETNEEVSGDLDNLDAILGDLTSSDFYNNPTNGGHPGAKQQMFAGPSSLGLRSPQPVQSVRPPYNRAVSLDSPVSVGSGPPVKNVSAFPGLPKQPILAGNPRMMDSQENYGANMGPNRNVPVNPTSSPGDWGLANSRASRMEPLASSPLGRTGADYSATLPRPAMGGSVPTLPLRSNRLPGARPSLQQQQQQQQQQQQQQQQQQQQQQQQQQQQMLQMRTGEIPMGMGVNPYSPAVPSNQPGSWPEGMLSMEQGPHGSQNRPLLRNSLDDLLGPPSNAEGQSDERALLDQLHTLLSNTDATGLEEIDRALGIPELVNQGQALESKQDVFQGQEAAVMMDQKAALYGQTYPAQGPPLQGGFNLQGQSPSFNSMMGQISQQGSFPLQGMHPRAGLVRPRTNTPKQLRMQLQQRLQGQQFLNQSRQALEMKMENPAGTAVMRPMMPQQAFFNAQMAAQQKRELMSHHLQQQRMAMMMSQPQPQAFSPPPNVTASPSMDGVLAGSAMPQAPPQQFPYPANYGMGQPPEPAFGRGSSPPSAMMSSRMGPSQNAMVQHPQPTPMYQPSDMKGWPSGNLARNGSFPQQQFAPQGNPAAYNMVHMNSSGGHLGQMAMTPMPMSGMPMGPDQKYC
HSP90 inh: inhibitors of HSP90 luciferase refolding in rabbit reticulocyte lysate; luciferase refolding luminescence, 3 h; inhibition, % at 5.6 µM; 290,000 compounds, 0.91% hits; AID 1789;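 active = inhibition above the screen-wide mean plus 3 SD, computed separately per campaign, cut at about 16% in these data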;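 note: 0% = DMSO wells and 100% = 60 µM geldanamycin wells; inhibitors lower the luminescence because luciferase stays unfolded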
HSF1 activator: increases HSF-1 driven luciferase reporter signal; NIH3T3-HGL HSF-1 luciferase reporter, MG132, 8 h; 100% = twice DMSO control signal; activation, % at 9 µM; 300,000 compounds, 1.7% hits; AID 504408;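 active = mean replicate activation of at least 50% with a set share of replicates each reaching 50%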;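 note: 0% = median of the neutral control wells and 100% = twice that signal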
Active calls of the source: *; ? = inconclusive; . = no result given; ! = not confirmed by another sample.

SMILES | NALP1 yeast inh | Hsp70 act | HSF1 inh | p-CIP stab down | HSP90 inh | HSF1 activator
CNc1nc(-c2ccccc2)nnc1C(F)(F)F | . | 0 | 5 | 4 | -2 | -1
O=Nc1c2cc(-c3ccccc3)[nH]nc-2c2ccccc12 | 27 | 0 | -30 | 7 | 11 | -52
O=C(NC(CO)(CO)CO)c1coc(=O)c(Br)c1 | 0 | 0 | 14 | 5 | 2 | 65*
Cc1ccc2[nH]c(=O)c(CN(CCc3ccccc3)C(c3nnnn3Cc3ccco3)C(C)C)cc2c1 (stereo not drawn) | . | . | 67 | -21 | 5 | 82*
COc1ccccc1C(=O)NNC(=O)c1sccc1-n1cccc1 | -3 | 0 | -1 | -2 | 0 | 14
CCCn1c(NCc2cccc(OC)c2OC)nc2ccccc21 | 10 | 0 | 8 | 0 | 3 | -2
C=CCn1c(=NC(=O)C2CC2)sc2cc(NC(C)=O)ccc21 | 24 | 0 | -55* | -15 | -1 | -65
CCOc1ccc(NC(=S)NC(=O)c2ccco2)cc1 | 25 | . | 26 | -7 | -1 | 52*
C=CCN(CC=C)c1cnn(-c2nc3ccccc3[nH]2)c(=O)c1Cl | 15 | 0 | 28 | -17 | 6 | ?
CCN(CC)C(=O)CCSc1nnc(-c2ccco2)o1 | 5 | 0 | 2 | 3 | 1 | 2
CCOc1ccc(N(C(=O)c2ccccc2Cl)C2=NC(C)(C)CS2)cc1 | -18 | 0 | 18 | 1 | -2 | 51*
O=C(Nc1ccc(F)cc1)c1cc(-c2ccncc2)nc2c(Cl)cccc12 | 13 | . | -2 | 9 | 0 | 3
COc1ccc(CCN2CC(C(=O)N(C)Cc3c(C)n[nH]c3C)CCC2=O)cc1 (stereo not drawn) | 13 | . | 1 | 2 | 1 | 21
Cc1ccc(CN2CCN(Cc3ccc(OC(C)C)cc3)CC2CCO)o1 (stereo not drawn) | 14 | 0 | 0 | -16 | -9 | -3
Cc1ccc(O)c(NC(=O)c2cc([N+](=O)[O-])ccc2Cl)c1 | 3 | 0 | -7 | 19 | 0 | 1
N/C(Cc1ccc([N+](=O)[O-])cc1)=N\OC(=O)Cc1ccccc1 | 22 | 1 | 1 | -4 | 3 | 4
O=C(Nc1ccc(F)cc1)c1nc(S(=O)(=O)Cc2ccccc2)ncc1Cl | -12 | . | -85* | -23 | -3 | -89
O=C(NC1CCCCC1)C(c1ccncc1)N(Cc1ccccc1)C(=O)c1ccc(-c2ccccc2)[nH]1 (stereo not drawn) | 4 | 0 | 35 | -6 | 2 | 55*
c1ccc(Cn2c(NCc3ccco3)nc3ccccc32)cc1 | 34 | 0 | -3 | -10 | 0 | 0
CCc1ccc(NC(=O)COC(=O)CN2C(=O)COc3ccccc32)cc1 | 41* | 0 | 1 | -9 | 7 | 0
COc1cc(NC(=O)c2ccc([N+](=O)[O-])cc2)ccc1NC(=O)C(C)C | -18 | 0 | -5 | -9 | 1 | -2
N/C(=N\OC(=O)COc1ccc(Br)cc1)c1cccnc1 | 29 | 0 | 24 | -11 | -5 | 57*
CS(=O)(=O)Nc1nnc(Cc2ccccc2)s1 | -80 | 0 | 4 | -1 | 1 | -3
COc1ccccc1CCNC(=O)c1cc(COc2cccc(C(F)(F)F)c2)on1 | -8 | . | -3 | -6 | 1 | -13
CCn1c(CNC(C)=O)nnc1SCC(=O)c1ccc(Br)cc1 | -3 | 0 | 70 | -3 | -2 | 82*
SMILES | NALP1 yeast inh | Hsp70 act | HSF1 inh | p-CIP stab down | HSP90 inh | HSF1 activator
CCOc1ccc(CCNC(=O)CN2C(=O)NC3(CCCC3)C2=O)cc1OCC | 9 | . | -1 | 12 | 2 | 4
O=C(NCCC(=O)N1CCC2(CC1)NCCc1[nH]cnc12)c1cccc(Br)c1 | 11 | . | -7 | -2 | -2 | 2
Cc1ccc(-c2cc3c(N=O)c4ccccc4c-3n[nH]2)cc1 | -16 | 0 | ? | -4 | 58* | -60
CN(C)CCCN(C(=O)c1ccc(S(=O)(=O)N2CCc3ccccc32)cc1)c1nc2ccc(Cl)cc2s1 | 22 | . | -26 | -2 | 16* | -42
CCC1CCCCN1C(=O)CCS(=O)(=O)c1ccccc1 (stereo not drawn) | 0 | . | -2 | -16 | 3 | 8
Cc1nc2ccc(NC(=O)c3cc([N+](=O)[O-])cc([N+](=O)[O-])c3Cl)cc2s1 | 58* | 0 | . | -4 | -6 | .
CCOC(=O)Cc1cnc(NC(=O)c2ccccc2)s1 | 31 | 0 | -54* | -7 | -1 | -59
O=C(Nc1ccn(Cc2ccccc2F)n1)c1ccc(COc2cccc(Br)c2)cc1 | 2 | 0 | 29 | -5 | 10 | 52*
CC(C)(C)c1ccc(S(=O)(=O)Nc2noc3ccccc23)cc1 | 6 | . | 2 | -6 | -1 | -12
CCn1c(SCC(=O)NC2CCCC2)nnc1-c1cccnc1 | 4 | . | -11 | 0 | -2 | 2
CCOc1cc(/C=C2\C(=O)N(Cc3ccc(C)cc3)C(C)=C2C(=O)OC)ccc1O | -4 | 0 | 53 | -3 | 3 | 77*
CC(NCC(O)COC1CCC(C(C)(C)C)CC1)c1ccccc1 (stereo not drawn) | 25* | 0 | ? | -10 | 4 | -35
CC(=O)c1cc(F)c(N2CCOCC2)cc1C | 44* | 0 | . | -1 | 1 | .
C=CCN(CC=C)C(=O)c1cccc(S(=O)(=O)N2c3ccccc3CC2C)c1 (stereo not drawn) | . | . | 0 | -13 | -1 | -7
Cc1ccccc1-n1c(C)nc2ccccc21 | 20 | 0 | -53* | -10 | -3 | -61
O=C(NCCc1ccc(Cl)cc1)C1CCN(C(=O)c2ccc(F)cc2)CC1 | 13 | . | -6 | -4 | 2 | 23
CS(=O)(=O)c1ccc(NC(=O)c2ccc3c(c2)S(=O)(=O)N=C2CCCCCN23)cc1 | . | . | -54* | . | . | -65
COC(=O)c1c(C)[nH]c(C(=O)OC(C)C(=O)N(C)C2CCCCC2)c1C (stereo not drawn) | . | . | 5 | . | . | 5
O=[N+]([O-])c1nn(-c2ccc3c(c2)OCCO3)n(O)c1=Nc1ccc(Cl)cc1 | -5 | 0 | -79* | -8 | 9 | -84
Cc1nc(NC(=O)c2ccccc2O)sc1C | -1 | . | 6 | -8 | 4 | 13
O=C(CNC(=O)c1ccc(Cl)cc1)OCCCOC(=O)CNC(=O)c1ccc(Cl)cc1 | 16 | . | 4 | -3 | 0 | 8
COC1(OC)C(/C=C/c2ccc(C)cc2)C(C#N)(C#N)C1(OC)OC (stereo not drawn) | . | 0 | 52 | . | 1 | 55*
Cc1c(Cl)c(C(=O)NC2CCCC2)nn1C | 2 | -1 | 17 | 2 | -2 | 61*
Cc1ccc(S(=O)(=O)NN2C(=O)c3ccccc3NC2c2ccccc2)cc1 (stereo not drawn) | 10 | 0 | 1 | -5 | -2 | -4
c1ccc(-n2cc(CN3CCC(N4CCOCC4)CC3)c(-c3ccc4c(c3)OCO4)n2)cc1 | 4 | 0 | -4 | 3 | -4 | -3
CCC(C(=O)OCC(=O)Nc1cc(Cl)ccc1Cl)c1ccccc1 (stereo not drawn) | 19 | 0 | -66* | 0 | 0 | -74
Cc1nc(Nc2ccccc2)sc1C | 5 | 0 | -52* | -2 | -4 | -59
